In PubChem BioAssay (EPA / NIEHS):
Inconclusive results are not listed. Calls of active or inactive are those of the source. Rule for the calls, unless noted: active = hit-call score of the fitted dose curve at least 0.9, where 1 is the maximum; inactive = score below 0.9.

Legend:
[1] = CEETOX_H295R_OHPROG_noMTC: CeeTox H295R High-throughput Steroidogenesis Assay for OH-Progesterone (OHPROG), maximum tolerated concentration (MTC) filtered results only (AID 2283914); details: actives raise or lower the signal
Procedure, shortened: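 After 48 h forskolin (10 uM) prestimulation, H295R adrenal cells received test chemical in 0.1% DMSO for 48 h. Medium 17alpha-hydroxyprogesterone was MTBE-extracted and measured by HPLC-MS/MS; gain or loss relative to DMSO, no MTT-based MTC filtering.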

[2] = CEETOX_H295R_CORTISOL_noMTC: CeeTox H295R High-throughput Steroidogenesis Assay for Cortisol, maximum tolerated concentration (MTC) filtered results only (AID 2283916); details: actives raise or lower the signal
Procedure, shortened: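 Cortisol secretion measured by LC-MS/MS after 48 h chemical treatment (final 0.1% DMSO) of forskolin-primed (10 uM, 48 h) H295R cells; gain or loss fitted relative to DMSO, without maximum-tolerated-concentration filtering.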

[3] = CEETOX_H295R_CORTIC_noMTC: CeeTox H295R High-throughput Steroidogenesis Assay for Corticosterone (CORTIC), maximum tolerated concentration (MTC) filtered results only (AID 2283917); details: actives raise or lower the signal
Procedure, shortened: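 Human adrenal H295R cells were prestimulated 48 h with 10 uM forskolin, then exposed 48 h to chemical in 0.1% DMSO. Medium corticosterone was MTBE-extracted and quantified by HPLC-MS/MS; bidirectional fits versus DMSO, concentrations not MTC-filtered.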

[4] = CEETOX_H295R_DOC_noMTC: CeeTox H295R High-throughput Steroidogenesis Assay for DOC, maximum tolerated concentration (MTC) filtered results only (AID 2283918); details: actives raise or lower the signal
Procedure, shortened: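 11-Deoxycorticosterone secreted by human adrenal H295R cells quantified by HPLC-MS/MS after 48 h chemical exposure (0.1% DMSO), following 48 h 10 uM forskolin prestimulation. Concentrations not filtered by MTT-derived MTC; bidirectional fitting.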

[5] = CEETOX_H295R_ESTRADIOL_noMTC: CeeTox H295R High-throughput Steroidogenesis Assay for Estradiol, maximum tolerated concentration (MTC) filtered results only (AID 2283919); details: actives raise or lower the signal
Procedure, shortened: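 Readout: dansyl-derivatized estradiol quantified by LC-MS/MS in medium from H295R cells dosed 48 h (0.1% DMSO) following 48 h forskolin (10 uM) prestimulation. Gain or loss of signal fitted against DMSO; no MTC filtering applied.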

[6] = CEETOX_H295R_PROG_noMTC: CeeTox H295R High-throughput Steroidogenesis Assay for Progesterone (PROG), maximum tolerated concentration (MTC) filtered results only (AID 2283920); details: actives raise or lower the signal
Procedure, shortened: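 Progesterone secreted into medium was measured by HPLC-MS/MS after MTBE extraction, following 48 h chemical exposure (0.1% DMSO) of forskolin-prestimulated (10 uM, 48 h) H295R adrenal cells. Gain or loss fitted against DMSO; no MTC filtering.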

[7] = CEETOX_H295R_ESTRONE_noMTC: CeeTox H295R High-throughput Steroidogenesis Assay for Estrone, maximum tolerated concentration (MTC) filtered results only (AID 2283921); details: actives raise or lower the signal
Procedure, shortened: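 Estrone in spent medium, quantified by tandem MS following dansyl chloride derivatization, after 48 h chemical exposure (0.1% DMSO) of forskolin-prestimulated (10 uM, 48 h) H295R cells; concentrations not MTC-filtered, bidirectional fit against DMSO.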

[8] = CEETOX_H295R_ANDR_noMTC: CeeTox H295R High-throughput Steroidogenesis Assay for Androstenedione (ANDR), maximum tolerated concentration (MTC) filtered results only (AID 2283915); details: actives raise or lower the signal
Procedure, shortened: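 Androstenedione secreted into medium was measured by LC-MS/MS after MTBE extraction. Human adrenal H295R cells received 10 uM forskolin for 48 h before 48 h chemical exposure (0.1% DMSO). Gain or loss fitted against DMSO, including concentrations above the MTT-derived MTC.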

[9] = CEETOX_H295R_TESTO_noMTC: CeeTox H295R High-throughput Steroidogenesis Assay for Testosterone (TESTO), maximum tolerated concentration (MTC) filtered results only (AID 2283924); details: actives raise or lower the signal
Procedure, shortened: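 Medium testosterone, measured by HPLC-MS/MS after liquid-liquid extraction, was fitted in both directions relative to DMSO without MTC filtering. Adrenal H295R cells received 48 h chemical exposure (0.1% DMSO final) after 48 h forskolin (10 uM) prestimulation; viability by MTT.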

PGR (gene 5241) = PGR (gene 5241) (UniProt P06401); assay: TOX21_PR_BLA_Followup_Agonist_ratio: Tox21 HEK293 Progesterone Receptor (PR) Agonism Beta-lactamase Follow-Up Assay, Ratio (AID 2283933; active = hit-call score of the fitted dose curve at least 0.9, where 1 is the maximum)
Sequence of PGR (gene 5241) (P06401 whole entry, looked up): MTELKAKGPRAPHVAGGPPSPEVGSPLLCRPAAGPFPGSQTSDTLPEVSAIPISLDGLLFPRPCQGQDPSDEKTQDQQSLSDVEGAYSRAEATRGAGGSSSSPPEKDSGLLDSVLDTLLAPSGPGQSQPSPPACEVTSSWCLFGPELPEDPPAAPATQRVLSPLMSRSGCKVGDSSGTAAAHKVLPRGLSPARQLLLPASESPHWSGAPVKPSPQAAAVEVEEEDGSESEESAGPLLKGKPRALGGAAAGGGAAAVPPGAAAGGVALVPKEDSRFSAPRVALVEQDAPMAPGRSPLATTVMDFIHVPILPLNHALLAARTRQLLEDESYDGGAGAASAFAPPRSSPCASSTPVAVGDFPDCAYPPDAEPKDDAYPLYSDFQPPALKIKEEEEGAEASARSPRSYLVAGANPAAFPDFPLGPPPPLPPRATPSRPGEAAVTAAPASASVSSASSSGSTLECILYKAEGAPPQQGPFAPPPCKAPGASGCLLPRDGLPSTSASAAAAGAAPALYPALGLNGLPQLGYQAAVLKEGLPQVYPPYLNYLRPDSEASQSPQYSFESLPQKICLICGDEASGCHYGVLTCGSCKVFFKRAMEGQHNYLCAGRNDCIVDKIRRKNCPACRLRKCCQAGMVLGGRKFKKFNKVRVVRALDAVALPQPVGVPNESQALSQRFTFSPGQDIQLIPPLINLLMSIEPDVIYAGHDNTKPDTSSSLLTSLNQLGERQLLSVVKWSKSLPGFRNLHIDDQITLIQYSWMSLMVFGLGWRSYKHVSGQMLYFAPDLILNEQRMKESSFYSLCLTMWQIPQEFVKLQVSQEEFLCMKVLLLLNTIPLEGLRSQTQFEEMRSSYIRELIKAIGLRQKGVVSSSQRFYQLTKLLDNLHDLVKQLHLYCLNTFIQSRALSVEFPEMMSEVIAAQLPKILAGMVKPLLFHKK
Procedure, shortened: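 Beta-lactamase reporter readout: ratio of cleaved (ch2) to uncleaved (ch1) substrate after 2 h room-temperature loading, following 16 h compound exposure at 37C. Cells were PR-UAS-bla HEK293T in 2% charcoal-stripped FBS medium. Viability was multiplexed by CellTiter-Glo.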

Measured: AC50

Nc1c(Br)cc([N+](=O)[O-])cc1Br
active: [1] 20700 nM
inactive: [2] | [3] | [4] | [5] | [6] | [7]

CC(C)(C)c1cc(CCC(=O)NCCCCCCNC(=O)CCc2cc(C(C)(C)C)c(O)c(C(C)(C)C)c2)cc(C(C)(C)C)c1O
inactive: [8] | [2] | [3] | [4] | [5] | [7] | [9]
active: [1] 203 nM | [6] 452 nM

O=C(c1ccccc1)c1ccc(O)cc1O
inactive: PGR (gene 5241)
